# Screening results from PubChem.
# Rows were chosen to be rich in hits. Some 0.74% of all compounds tested hit in one or more screens of this group.
# LYPLA1 counter = blocks human lysophospholipase 1, a PME1 counter-screen; O75608; recombinant LYPLA1, FP-Rh probe fluorescence polarization; inhibition, % at 5.9 µM; actives 0.16% (n = 320,000);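 active = inhibition above the mean of all tested compounds plus 3 SD, set per campaign, cut at about 14% in these data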;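 note: inhibitors block serine hydrolase probe labeling of LYPLA1 so polarization falls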
# Redox H2O2 prof = compounds producing H2O2 with reducing agent – biochemical, NIH compound library profiling, artefact control for MLSCN library redox annotation, primary screen. actives 0.03% (n = 200,000). activation, % at 10 µM. DTT-dependent redox cycling H2O2, phenol red/HRP absorbance; 100% = 100 µM peroxide control, 0% = buffer. AID 878;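 active = activation of at least 50% relative to the plate's high and low controls in the primary single-dose screen; inactive = activation below 50%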;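 note: compound incubated with DTT at 0.8 mM final as the reducing agent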
# p97 inhibitor = human p97 ATPase inhibition | inhibition, % at 8 µM | P55072 | recombinant p97 ATPase, Kinase-Glo ATP luminescence, 3 h | actives 0.42% (n = 220,000); in the data active = inhibition above about 15%
# Target sequence (P55072 whole entry, looked up): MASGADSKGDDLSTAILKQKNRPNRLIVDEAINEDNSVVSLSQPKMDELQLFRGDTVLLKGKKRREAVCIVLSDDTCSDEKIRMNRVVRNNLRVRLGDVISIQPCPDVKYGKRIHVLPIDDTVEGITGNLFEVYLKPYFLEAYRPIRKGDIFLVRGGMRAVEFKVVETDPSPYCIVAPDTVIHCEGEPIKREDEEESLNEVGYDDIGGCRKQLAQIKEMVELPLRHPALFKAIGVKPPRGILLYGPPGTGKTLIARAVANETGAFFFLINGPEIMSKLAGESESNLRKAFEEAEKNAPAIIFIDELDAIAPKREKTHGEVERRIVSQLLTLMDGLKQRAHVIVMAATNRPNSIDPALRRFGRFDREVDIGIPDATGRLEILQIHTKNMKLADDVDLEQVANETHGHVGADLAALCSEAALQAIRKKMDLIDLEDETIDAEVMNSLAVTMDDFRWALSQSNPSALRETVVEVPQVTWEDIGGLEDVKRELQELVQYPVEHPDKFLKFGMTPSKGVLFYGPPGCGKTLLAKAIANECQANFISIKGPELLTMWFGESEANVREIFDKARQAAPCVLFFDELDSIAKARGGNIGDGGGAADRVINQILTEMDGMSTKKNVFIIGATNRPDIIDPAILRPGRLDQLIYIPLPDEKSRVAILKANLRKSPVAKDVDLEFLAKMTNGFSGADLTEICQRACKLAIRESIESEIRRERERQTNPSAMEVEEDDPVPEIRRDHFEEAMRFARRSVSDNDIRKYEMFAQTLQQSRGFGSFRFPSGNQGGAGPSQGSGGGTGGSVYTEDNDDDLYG
# LYPLA2 inh = blocks human lysophospholipase 2, a PME1 counter-screen | inhibition, % at 5.9 µM | O95372 | actives 0.38% (n = 320,000) | recombinant LYPLA2, FP-Rh probe fluorescence polarization;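 active = inhibition above the screen-wide mean plus 3 SD, limit set per campaign, cut at about 26% in these data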
# LYPLA2 conf = counter-screen for PME1 inhibitors: confirmation of human LYPLA2 inhibitors; recombinant LYPLA2, FP-Rh probe fluorescence polarization; AID 2232; shares compounds with LYPLA2 inh; actives 72% (n = 1,100); inhibition, % at 5.9 µM;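 active = mean inhibition across replicates above the hit cutoff set in the primary screen, cut at about 26% in these data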;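 note: blocked labeling of the enzyme by serine hydrolase FP-Rh probe lowers polarization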
# LYPLA2 gel ABPP = LYPLA2 (human) inhibition, late stage results; shares compounds with LYPLA2 inh; inhibition, % at 20 µM; actives 30% (n = 150); rhLYPLA2 in mouse brain proteome, gel ABPP FP-Rh;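 active = inhibition of LYPLA2 enzyme probe labeling above about 50%, limit read from the data; inactive = inhibition below that limit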;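 note: loss of FP-Rh probe labeling of the LYPLA2 gel band measured as band density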
# Hits are given with their value; n = inactive; x = not tested or not shown.
SMILES,LYPLA1 counter,Redox H2O2 prof,p97 inhibitor,LYPLA2 inh,LYPLA2 conf,others
CCCCn1c(NC(=O)CC)c(C#N)c2nc3ccccc3nc21,n,n,n,n,x,
CC(=O)c1cc(C#N)c(SCc2ccccc2C#N)nc1C,n,n,n,45.7,46.3,
O=c1cc(CSc2nc3ccccc3c(=O)[nH]2)c2ccc(O)cc2o1,x,n,n,x,x,
Cc1ccccc1SCC(=O)N1CCN(c2ccc(C(F)(F)F)cn2)CC1,n,n,n,27.6,36.3,
COC(=O)c1sccc1NC(=O)CC1NCCNC1=O (centres undefined),n,x,n,n,x,
Cc1ccc(OC(=O)c2ccc(N3CCOCC3)c([N+](=O)[O-])c2)cc1,n,n,n,n,x,
CN(CCCC1CCCC1)C(=O)c1cc(COc2c(F)cccc2F)on1,n,x,x,n,x,
O=C1CCCN1CCCNc1ncnc2c1cnn2-c1ccc(Cl)cc1,n,n,n,30.3,29.4,
CSc1ccccc1NC(=O)Cn1c([N+](=O)[O-])cnc1C,n,x,x,n,x,
O=[N+]([O-])c1ccccc1OCC(O)CN1CCN(CC(O)COc2ccccc2[N+](=O)[O-])CC1 (centres undefined),n,x,x,44.4,49.3,
CCn1c(=S)sc2c(=O)n(CC(=O)Nc3cccc(Cl)c3)c(C)nc21,n,x,x,n,x,
Cn1c(CNC(=O)CNC(=O)Cc2ccc(Cl)cc2)cc(=O)n(C)c1=O,n,x,x,n,x,
Oc1ccccc1-c1nc2c3ccccc3c3ccccc3c2[nH]1,n,x,n,36,n,
CC(=O)Nc1ccc(S(=O)(=O)NC2CCSc3ccccc32)cc1 (centres undefined),n,x,x,32,n,
CCC(C)NC(=O)CSc1nc2scc(-c3ccccc3)c2c(=O)[nH]1 (centres undefined),n,n,n,n,x,
COc1ccc(N2CCN(CC(O)COc3ccccc3[N+](=O)[O-])CC2)cc1 (centres undefined),n,n,n,n,x,
COc1ccccc1NC(=O)C1=C(C)NC2=C(C(=O)CC(c3ccc(OC)c(OC)c3)C2)C1c1coc2ccccc2c1=O (centres undefined),n,n,n,n,x,
CC1(C)NC(C)(C)C(O)(C(N)=O)C1=O (centres undefined),n,n,n,26.8,n,
O=C(Nc1cc(Sc2ccccn2)cc([N+](=O)[O-])c1)c1ccc([N+](=O)[O-])cc1,n,n,n,56.5,n,
O=S(=O)(c1ccc(NC(=S)N2CCN(c3ccccc3F)CC2)cc1)N1CCOCC1,n,n,n,38,30,
COc1cc(O)ccc1C(=O)CCc1ccc(O)cc1,n,x,x,n,x,
COc1cc(OC)c(NC(=O)Nc2ccc(OC)c(OC)c2)cc1Cl,n,n,n,n,x,
CO/N=C/c1ccc(N2CCN(C(=O)c3ccc(C)cc3)CC2)c([N+](=O)[O-])c1,n,n,n,37,39,
Cc1ncc([N+](=O)[O-])n1CC(=O)Nc1ccccc1F,n,x,x,27.6,26.6,
O=C(CSc1nnc(SCc2cccc3ccccc23)s1)N/N=C/c1c[nH]c2ccccc12,n,n,n,n,x,
SMILES,LYPLA1 counter,Redox H2O2 prof,p97 inhibitor,LYPLA2 inh,LYPLA2 conf,others
Nc1nc(Nc2ccccc2)nc(NCc2ccco2)c1[N+](=O)[O-],n,n,n,n,x,
Cc1onc(-c2ccccc2Cl)c1C(=O)Nc1nnc(-c2ccc(F)cc2)s1,n,n,n,53,n,
N=C1S/C(=C\c2cccc3ccccc23)C(=O)N1c1ccc(F)cc1,n,n,n,n,x,
CN(C(=O)COC(=O)C1CCN(S(=O)(=O)c2c(Cl)cccc2Cl)CC1)C1CCS(=O)(=O)C1 (centres undefined),n,x,x,n,x,
O=C(c1ccc([N+](=O)[O-])cc1)N1CCOC12CCN(c1ncc(C(F)(F)F)cc1Cl)CC2,n,n,n,38.1,56.7,LYPLA2 gel ABPP=n
O=C(Cn1cc([N+](=O)[O-])cn1)Nc1ccc(Cn2cc(Br)cn2)cc1,n,n,n,56,57,LYPLA2 gel ABPP=n
CCOc1ccc2nc(N3CCCC(C(=O)NCC4CCCO4)C3)sc2c1 (centres undefined),n,x,n,n,x,
CC/C(C)=C1\SC(N2CCN(c3cccc(C(F)(F)F)c3)CC2)=NC1=O,n,n,n,33,31,
NC(=O)c1ccc(Oc2ccc3c(c2)CCC3)c([N+](=O)[O-])c1,n,x,x,30,29,
CC(OC(=O)c1cccc(Cl)c1)C(=O)NC1CCCCC1C (centres undefined),n,x,x,n,x,
Cc1ncc([N+](=O)[O-])n1CC(=O)Nc1cccc(C(F)(F)F)c1,n,x,x,50.9,41.4,
CCc1ccc(N2CC(C(=O)Nc3ccc(S(=O)(=O)N4CCOCC4)cc3)CC2=O)cc1 (centres undefined),n,x,x,n,x,
CCOC(=O)c1[nH]c(C)c(C(=O)N2CCN(c3ccc(OC)cc3)CC2)c1C,n,n,n,n,x,
COc1ccc(N2CCN(C(=O)CCCN3C(=O)c4cccc5cccc(c45)C3=O)CC2)cc1,n,n,n,73.2,63.3,LYPLA2 gel ABPP=n
COc1ccccc1NC(=O)CCCc1nc(-c2ccc(OC)c(OC)c2)no1,n,n,n,n,x,
CCCCCOc1ccc(/C=C/c2c([N+](=O)[O-])c(=O)n(C)c(=O)n2C)cc1,n,x,x,68.8,52.6,LYPLA2 gel ABPP=n
C=CCn1c(O)c(N=NC(=S)Nc2cccc(OC)c2)c2ccccc21,n,n,n,n,x,
O=C(Nc1cccc2ncccc12)c1ccc(Br)c([N+](=O)[O-])c1,n,n,n,33,47,
Cc1nc(-c2ccc(S(=O)(=O)N3CCN(C4c5ccccc5-c5ccccc54)CC3)s2)cs1,n,x,n,n,x,
Cc1nc(-c2ccc(S(=O)(=O)N3CCCN(CCc4ccccc4)CC3)s2)cs1,n,x,n,61.0,67.8,LYPLA2 gel ABPP=50.0
S=C(NCc1ccc(Cl)cc1)NC1CCN(Cc2ccccc2)CC1,n,n,n,n,x,
Cc1ccc(C(=O)Nc2ccc(N3CCN(C(=O)c4cccs4)CC3)cc2)c(Cl)c1,n,x,x,47.3,46.5,
Cc1ccc(S(=O)(=O)N[C@@H](Cc2ccccc2)C(=O)N2CCC[C@@H]2C(=O)O)cc1,n,x,x,n,x,
Cc1ncc([N+](=O)[O-])n1CC(=O)NC1CCCCCC1,n,n,n,27.9,32.6,
CC(=O)Nc1ccc(CN2CCN(c3cccc(C(F)(F)F)c3)CC2)cc1,n,n,n,55,58,LYPLA2 gel ABPP=n
SMILES,LYPLA1 counter,Redox H2O2 prof,p97 inhibitor,LYPLA2 inh,LYPLA2 conf,others
O=C(Nc1nccs1)C1(c2ccc(Cl)cc2)CC1,n,n,n,n,x,
CCOC(=O)c1c(C)n(-c2ccc(C)cc2)c2ccc(OCC(O)CN3CCN(C)CC3)cc12 (centres undefined),x,n,n,x,x,
Cc1ccc(C(=O)Nc2ccc(N3CCN(C(=O)c4ccco4)CC3)cc2)c(Cl)c1,n,x,x,41.8,30.7,
O=C(CCNC(=O)c1ccc(Cl)cc1)Nc1ccc(S(=O)(=O)N2CCOCC2)cc1,n,x,x,n,x,
O=C(CCC(=O)N1CCN(c2ccc(C(F)(F)F)cn2)CC1)c1cccs1,n,x,x,32.1,n,
Cc1nn(-c2ccccc2)c2sc(C(=O)OC3CCOC3=O)cc12 (centres undefined),n,n,n,36.5,42.5,
CCC1CCC(c2nnc(-c3ccc([N+](=O)[O-])cc3)o2)CC1 (centres undefined),n,n,n,49.3,51.3,LYPLA2 gel ABPP=n
CCCc1nc(SC)[nH]c(=O)c1C,n,x,n,n,x,
